The entries come from a sample that favours hits as a whole.
Tg IFNy HTS: inhibitors of Toxoplasma gondii growth with IFN-gamma; Toxoplasma gondii growth in IFN-gamma-treated host cells; stronger effect = lower value; activity change, negative = inhibition, % (concentration not given with the values); 69,000 tested, 3.8% active; in the data active means activity change below about -70%, passing the limit was not always enough;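 further: host cells are HeLa cells infected with Toxoplasma gondii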
* = called active by the depositor; i = inactive; ! = a repeat was not active.

SMILES | Tg IFNy HTS
O=C(c1cccs1)n1ccc(-c2nc3ccccc3s2)n1 | 248.1
CN1CCC(CN2CCN(CCC(=O)Nc3cccnc3)CC2)CC1 | -19.4
CCN(Cc1noc(C)n1)C(=O)C1(COC)CCC1 | -3.2
CCS(=O)(=O)N1CCn2cc(Cn3cncn3)nc2C1 | -6.4
Cc1nc(-c2ccccc2)sc1CCNC(=O)C(=O)Nc1ccc2c(c1)OCO2 | -93.1*
CCCOC1CCCN(Cc2cc3cc(OC)ccc3[nH]c2=O)C1 (configuration not stated) | -2.4
CCN1C(=O)CCCC12CCCN(C(=O)c1cccc3cccnc13)C2 (configuration not stated) | -2.6
CNC(=O)CC1CCN(Cc2cc(C(C)(C)C)ccc2O)CC1 | -46.6
COCCC(=O)C1Cc2nc(-c3cccc(OC)c3)sc2N1C(C)C (configuration not stated) | -34.2
Cc1nc(-c2ccccn2)nc(SCc2ccccc2)c1Cl | -89.3*
O=c1ccc2cc(S(=O)(=O)N3CCN(Cc4ccc5c(c4)OCO5)CC3)ccc2[nH]1 | -60.6
COc1cccc(CNC(=O)Cn2ncc3c(N4CCCCCC4)ncnc32)c1 | -50.9
COC1CC2(CCN(S(=O)(=O)c3cn(C)cn3)CC2)C1 | -26.8
COc1ccc(-c2nc(NCCN3CCOCC3)c3ccccc3n2)cc1 | -57.8
CC(C)CN1CCN(C)C2(CCN(C(=O)c3cnc[nH]3)CC2)C1=O | -5.9
O=C(c1n[nH]c2ccccc12)N1CCOC2(CNCCOC2)C1 (configuration not stated) | 9.3
CCCCC[C@@H](O)[C@H]1C(=O)O[C@H](C)[C@@H](O)/C=C/C=C/C=C/C=C/C=C(\C)[C@@H](O)C[C@H](O)C[C@H](O)C[C@H](O)C[C@H](O)C[C@H](O)C[C@@H]1O | 11.3
COc1cc(NC(=O)Nc2ccc(-c3nc(-c4ccccc4)co3)cc2)cc(OC)c1OC | -87.7*
CCN(CC)CCOC(=O)C(c1ccccc1)C1CCCCC1 (configuration not stated) | -77.4*!
Cc1c(S(=O)(=O)N2CCC[C@@H]2C(=O)NCCc2csc(-c3ccccc3)n2)cnn1C(F)F | -0.9
C=CCC(=O)N(CC#Cc1ccccc1)CCC | -7.7
C[C@]12C[C@H](O)[C@H]3[C@@H](CCC4=CC(=O)CC[C@@]43C)[C@@H]1CC[C@@H]2C(=O)CO | -13.3
CC1CCN(S(=O)(=O)c2ccc3c(ccc(=O)n3CC(=O)NC3CCCC3)c2)CC1 | -53.6
COc1ccccc1-c1cc(CNCC(=O)Nc2cccc(C)c2C)on1 | 1.4
Cc1ccn2c(CN3CCCC3c3ccc(-c4cnn(C)c4)cn3)c(C)nc2c1 (configuration not stated) | -27.6
SMILES | Tg IFNy HTS
O=C(O)c1ccccc1Nc1ccccc1 | -13.3
Cc1ccc(NC(=O)CN2CCC3(CC2)N=C(c2ccc(C(C)(C)C)cc2)C(=O)N3)cc1C | -76.2*
CC(=O)CC/C=C(\C)CC/C=C(\C)CC/C=C(\C)CCC=C(C)C | -77.2*
CCCNC(=O)Cn1ncc2c(N3CCN(c4ccccn4)CC3)ncnc21 | 44.5
O=C(O)CN1CCCC2(CCN(c3ccccc3)C2=O)C1 (configuration not stated) | 4.6
O=C(c1ccc(F)cc1)c1cc2cc(Br)cc(Br)c2o1 | 85.4
Cc1ccc(NC(=O)Nc2ccc(-c3nc(-c4cc(C)ccc4C)co3)cc2)cc1 | 19.4
CC(=O)c1ccccc1-c1ccc2c(c1)CC(CNC(=O)c1cccc(-n3cccn3)c1)O2 (configuration not stated) | -11.1
CCc1nccn1CCC(=O)N1CCC2(CC1)C(=O)NCCN2C | -50.8
O=C(Nc1ccc2c(c1)CCC2)C1CCCN(S(=O)(=O)Cc2ccccc2)C1 (configuration not stated) | -61.2
Cc1cccc(NS(=O)(=O)c2cc3c4c(c2)CCN4C(=O)CC3)c1 | -38.3
CCOc1cccc(C2c3[nH]c4ccccc4c3CCN2C(=O)c2cc(OC)c(OC)c(OC)c2)c1 (configuration not stated) | -51.7
C#C[C@]1(OC(C)=O)CCC2C3CCC4=C/C(=N/O)CCC4C3CC[C@@]21CC (some centres not stated) | -77.8*
CC(C)C(=O)N1CCN(c2ccc(NC(=O)c3cc4ccccc4o3)cc2)CC1 | -69.1
Cc1ccc(NC(=O)CC(=O)NCc2ncc[nH]2)c(C)c1 | 18.3
Cc1ccc(CNC2CCc3c(ccc(=O)n3Cc3cccnc3)C2)o1 (configuration not stated) | -23.7
COc1ccc(CNC(=O)c2nc(Nc3ccccc3)c3ccccc3n2)c(OC)c1 | -54.1
CS(=O)(=O)N1CCN(Cc2cccnc2)CC(C(=O)O)C1 (configuration not stated) | 44.2
CC(/C=C1\SC(=O)N(CCCC(=O)O)C1=O)=C\c1ccccc1 | -81.8*
CC1CN(CCCn2c3ccccc3c3ccccc32)CC(C)N1 (configuration not stated) | -4.0
CCn1c(=O)c(-c2nc(-c3cc(OC)cc(OC)c3)no2)c(O)c2ccccc21 | 14.2
Cc1oc(-c2ccc(C(=O)NCCC3=CCCCC3)cc2)nc1CN1CCN(c2ccccc2)CC1 | -49.9
CCn1c(C2CCCN(Cc3ccc(-c4ccn[nH]4)s3)C2)nn(C)c1=O (configuration not stated) | 0.6
O=C(c1cc2cccnc2n(Cc2ccc(Cl)cc2)c1=O)N1CCN(c2ccc(F)cc2)CC1 | -97.7*
O=c1c2ccccc2n(Cc2ccc(F)cc2)c2ccccc12 | -80.8*
SMILES | Tg IFNy HTS
O=C1NC(=O)C(c2cnc3ccccn23)=C1c1cn2c3c(cc(F)cc13)CN(C(=O)N1CCCCC1)CC2 | -86.9*
Cc1cc(NC(=O)Cn2cncn2)n(-c2ccccc2)n1 | 1.3
COc1nccnc1-c1c[nH]c2ccc(C)cc12 | 137.9
Cc1ccc(Nc2nc(C(=O)NCc3ccc(N(C)C)cc3)nc3ccccc23)cc1 | 2.3
CN(Cc1cnccn1)C(=O)CN(c1cccc(F)c1)S(C)(=O)=O | -5.0
COc1ccc(S(=O)(=O)N(C)C[C@@H]2Oc3ccc(NC(=O)Nc4ccc(C(F)(F)F)cc4)cc3C(=O)N([C@H](C)CO)C[C@@H]2C)cc1 | -37.4
Cc1ocnc1C(=O)N1C[C@H]2OC(=O)N(CCc3cccc(Cl)c3)[C@H]2C1 | -0.6
COCCN=C1Nc2ccccc2NC12CCCN(C(=O)c1cc(Cl)ccc1OC)C2 (configuration not stated) | 48.5
Cc1ccc(S(=O)(=O)N2CCC[C@@H]2C(=O)NCCc2csc(-c3ccccc3)n2)c(C)c1 | -14.4
Cc1cc(C(=O)N2C[C@H]3CC[C@H]2C3)c2cc(F)ccc2n1 | 1.8
C#C[C@]1(O)CCC2C3CCC4=CC(=O)CC[C@@H]4C3CC[C@@]21CC (some centres not stated) | -35.9
COC(=O)c1sc(-c2cccs2)cc1NS(=O)(=O)c1ccsc1C(=O)OC | -85.4*
COc1cc2c(cc1OC)C(c1sc3ccccc3c1Cl)=NCC2 | -113.3*
COc1ccc(N2CCN(Cc3ccc(-c4ccn[nH]4)o3)C(C)C2)cc1 (configuration not stated) | 5.0
Cc1cc(Nc2ccccn2)cc(C2CCCN(S(=O)(=O)c3ccc(F)cc3)C2)n1 (configuration not stated) | -65.4
COc1cccc(-n2c(=O)c(C(=O)NCCc3ccccc3)c(O)c3cccnc32)c1 | 37.7
CC1CCN(c2ncnc3c2cnn3CC(=O)Nc2ccc3c(c2)OCCO3)CC1 | 159.6
O=C(NN1CC(=O)N(C2CCCC2)C1=O)C(c1ccccc1)c1ccccc1 | 30.7
O=C(O)c1ccccc1Nc1cccc(C(F)(F)F)c1 | -72.9*!

Screening results: PubChem, Broad Institute
